Assay results taken from ChEMBL document CHEMBL4513216, “Probing the Open Global Health Chemical Diversity Library for Multistage-Active Starting Points for Next-Generation Antimalarials” (ACS Infect Dis, 2020).
About 8,600 (12%) of roughly 69,000 compounds showed an effect of 50% or more. The full list was thinned out, with strong results kept by preference.

These compounds were tested on Plasmodium berghei (assay: Screen against P. berghei liver stage (PbLuc), transformed with Luciferase, at 10uM). Settings: tested at 10 uM.
Type: functional, HepG2

SMILES	INHIBITION [%]
COCc1ncc(CN(CCN(C)C)Cc2ccc(C)s2)cn1	38.7
O=C(NCC1OCCc2cn(CC3CCOCC3)nc21)c1ccncc1 (centres undefined)	32.2
Nc1ccnc(N2C[C@H](O)[C@@H](N3CCN(c4ccccn4)CC3)C2)n1	37.2
Cc1nnsc1-c1nnc2sc(C(C)C)nn12	12.5
CN1C(=O)CC(c2cnn(C)c2)C12CCN(C(=O)c1ccno1)CC2 (centres undefined)	14.8
CSCC(C)NCc1ccc2[nH]c(C)c(C)c2c1 (centres undefined)	76.9
Cn1nc2c(cc1=O)CN(Cc1nc(-c3ccsc3)no1)CC2	-7.31
COCCN1CCN(Cc2ccc(C(C)=O)cc2)[C@H]2CS(=O)(=O)C[C@H]21	32.1
Cc1nc(Nc2cnccn2)cc(C2CCCN2)n1 (centres undefined)	34.9
Cc1cc(C(=O)NC(C)CC(=O)c2ccco2)[nH]n1 (centres undefined)	37.9
CN1CCN(C2COC3(CCN(Cc4ccsc4)CC3)C2)CC1 (centres undefined)	54.4
CS(=O)(=O)NCc1nnc2n1CCN(Cc1ccc(F)cc1)C2	15.9
O=C(NCCCO)C1(N2CCCCC2)Cc2ccccc2C1	0.818
CC(C)OCc1nn(C)c2c1CCN(Cc1ccco1)C2	-16.9
c1cncc(N2CCCn3nnc(COCC4CC4)c3C2)c1	20.6
CCOC(=O)C1(O)CCN(C(=O)Nc2cccc(F)c2)CC1	-16.9
O=C1N(CC2CC2)C(c2cncs2)NC12CCCC2 (centres undefined)	49
Cn1ccnc1CN1CCO[C@H]2C(CNC(=O)c3ccco3)CC[C@@H]21 (some centres undefined)	16.9
COc1ccc(-c2n[nH]c(C)c2CC(=O)NCC2CCCO2)cc1 (centres undefined)	39.7
CC(C)c1nc(CN2CCCN(Cc3nnc(C4CC4)o3)CC2)no1	-33.5
O=C1C(NS(=O)(=O)c2ccc(F)cc2F)CCN1Cc1ccccc1 (centres undefined)	2.97
CC(O)CN1CCN(C(=O)c2ccn(-c3ccccc3Cl)n2)CC1 (centres undefined)	-12.2

SMILES	INHIBITION [%]
Cc1cnn(CCNCc2c(C)nn(C)c2Cl)c1	19.2
CC(C)N(C)C(=O)C1CCN(Cc2cnc3ccccn23)CC1	63.3
O=C(c1ccco1)N1CC(S(=O)(=O)c2ccc(Cl)cc2)C1	50.5
COCc1cnc2n1CCN(C(=O)c1oc3ccccc3c1C)C2C (centres undefined)	52.1
Cc1nc(CN2CCN(C(=O)NC(C)Cn3ccnc3)CC2)cs1 (centres undefined)	-28.2
CCc1ncncc1C(=O)N1CCN(Cc2ccco2)CC1	50.4
CN1CCc2nc(C3CCCN(C(=O)CC4CCCCC4)C3)ncc2C1 (centres undefined)	27.8
CS(=O)(=O)N1CCCCC12CCN(C(=O)c1ccccc1)C2 (centres undefined)	61.8
CCn1cc(CNc2ccc(F)c(F)c2)cn1	-8
O=C(c1ccccc1)N1C[C@@H]2CCCO[C@@H]2[C@H](N2CCCC2)C1	52.6
Fc1cnc(N2CCCn3c(nnc3Cn3cccc3)C2)nc1	-23.4
O=C(CCn1cncn1)N1C[C@@H]2CC[C@H]1CN(Cc1cccnc1)C2	14.3
CC(C)c1nc(CN2CCC(CO)CC2)cs1	23.4
CCN(CC)C(=O)c1cccc(Cn2nc(C)cc2C)c1	10.5
O=C(CCc1cccnc1)N1CCC2(CCN(CC3CCCC3)C2)C1 (centres undefined)	-7.2
O=C(NCCC(O)c1ccoc1)Nc1cccs1 (centres undefined)	13.8
C=Cn1ncc(CN2C[C@@H]3CCCN3C[C@H]2CCSC)c1C	30.1
CC(O)CNc1nc(-c2cccnc2)nc2c1CCC2 (centres undefined)	-43
CSc1cccc(CN2CCn3nc(CNC(C)=O)cc3C2)c1	8.38
COC(=O)c1cc(C)nc(N2CCN(Cc3cc(C(C)C)no3)CC2)n1	23.1
CN1CCc2cc(C(=O)N(C)C)c(NCC3CC3)nc2CC1	2.59
O=C(c1ccccn1)N1CCCN(Cc2nnc(C3CC3)o2)CC1	-57.4

SMILES	INHIBITION [%]
COCC(=O)NCc1cccc(Br)c1	3.81
COc1ccc(S(=O)(=O)NC(=O)COC2CCCC2)cc1	-0.96
CC(Cn1cccn1)NC(=O)N(C)Cc1cnn(C)c1 (centres undefined)	22.6
O=C1CC(c2ccncc2)C2(CCN(C(=O)NC3CC3)CC2)N1 (centres undefined)	33.4
c1cncc(-c2nccc(CN3CCCC3)n2)c1	51.2
Cc1nn(CC(=O)O)c2nccc(-c3ccc(F)cc3)c12	39.5
CS(=O)(=O)NCc1ncn2c1CN(Cc1cccs1)CCC2	-17.9
Cn1ccnc1CN1CCC2(CC1)COCCN(S(C)(=O)=O)C2	36.5
COCCN(C)Cc1nc(-c2cccc(F)c2F)oc1C	51.9
OC1(CNCCN2CCc3ccccc32)CNCCOC1 (centres undefined)	36.1
Cc1nc2cc(C3CCN(Cc4cccc(F)c4F)C3)nn2c(O)c1C.O=C(O)CC(O)(CC(=O)O)C(=O)O (centres undefined)	90.4
CN1[C@H](Cn2cncn2)C[C@@H]2CN(Cc3cccc(C#N)c3)CC[C@@H]21	20.1
CCCNC(=O)Cn1c(-n2nc(C)cc2C)nc(CCC)cc1=O	54.2
CCCc1nnc(NCCc2noc(C3CC3)n2)o1	16.5
CC(=O)Nc1cc(C(C)(C)C)sc1C#N	-52.4
Cc1ccc(O)c(C(=O)N2CCC3(CCCNC3)C2)c1 (centres undefined)	42.1
O=C(c1ccc(F)cc1)N1C[C@@H]2OCCN(c3ncccn3)[C@@H]2C1	10
CC(=O)Nc1nc2c(s1)C(C)(C)Nc1ccccc1S2	59
O=C(NCc1noc(C2CCCO2)n1)c1cn2ccsc2n1 (centres undefined)	25.9
COc1cccc2c1OCC(CNC(=O)Cc1c(C)nc(N)nc1C)C2 (centres undefined)	-13
O=C(c1cc2ccccc2c(=O)[nH]1)N1CCN(CCO)CC1	2.32
Cc1ccc(C2CSCCN2CC(=O)N2CCOCC2)cc1 (centres undefined)	15.3

SMILES	INHIBITION [%]
CN(Cc1ccccc1F)Cc1cc2c(cc1Br)OCCO2	76.2
COc1cc(CCC(=O)N2CCC(c3cc4ncccc4[nH]3)CC2)on1	-26.4
Cc1nc(C)n(CC2CCCCN2CCc2ccncc2)n1 (centres undefined)	4
Cc1nc(CCNc2nc(N(C)C)nc3c2CCCC3)cc(=O)[nH]1	24.7
C1CCCN(C2CCCN(Cc3noc(C4CC4)n3)C2)CC1 (centres undefined)	-79.7
Cn1c(N)nnc1SCc1c(F)cccc1Br	55.4
CC1CN(C)c2ccccc2CN1C(=O)c1cc[nH]c(=O)c1 (centres undefined)	-18.3
Cc1ccc(-c2ccccc2CC2(C(=O)NC(C)C)CCCNC2)cc1 (centres undefined)	42.1
COCC(C)(C#N)NC(=O)COc1ccccc1 (centres undefined)	66.7
Cc1nccn1-c1ccc(NC(=O)C2CCCN2Cc2c[nH]cn2)cc1 (centres undefined)	36.2
CCOC(=O)c1sc(NC(=O)C(C)C)c(C#N)c1C	38
O=C(C1CCOCC1)N1CCO[C@H]2[C@H](OCc3ccncc3)CC[C@@H]21	14.1
CC(=O)N1CCc2[nH]cnc2C12CCN(C(=O)Cc1cccs1)CC2	61.5
Cc1noc(C)c1CN(C)C(C)c1cccs1 (centres undefined)	46.4
CCC(CO)NCc1ccc(-c2ccccc2F)o1 (centres undefined)	73.5
Cc1cnc2c(c1NCc1ccncc1)c(=O)n(C)c(=O)n2C	-14.6
CN(Cc1cccc(O)c1)C(=O)Nc1cccnc1N1CCCC1	33.3
Cc1oncc1C(=O)N1CCC2(CCN(Cc3cccnc3)C2=O)C1 (centres undefined)	5.41
Cn1nc(C(=O)N2CCSCC2)cc1NC(=O)c1ccccc1	7.39
CCSc1ccc(C(C)NC(=O)CCS(C)(=O)=O)cc1 (centres undefined)	2.91
Cn1cc(C(=O)N2CC[C@@H]3[C@@H]2CCN3Cc2ccccc2)cn1	5.44
COc1cc(F)ccc1-c1cnc(N)cn1	61.5

SMILES	INHIBITION [%]
Cc1nc(CC2CCN(Cc3ccc(CCC(C)(C)O)cc3)CC2)no1	60.7
CCOCC(=O)NCC1CCN(Cc2ccsc2)CC1	60
Cc1nc(CN2CCCC(N(C)Cc3c(C)noc3C)C2)no1 (centres undefined)	58
c1cnc(N2CCCC3(CCN(CC4CCC4)C3)C2)nc1 (centres undefined)	55.5
O=C1COc2c(cccc2C(=O)N2CCCC(n3cccn3)C2)N1 (centres undefined)	-4.94
CNC(=O)CN1CC[C@H]2CN(C(=O)c3cccn3C)C[C@H]2C1	9.51
CC1CCCN(CC(=O)N2CCC(c3ncc4c(n3)CCNC4)CC2)C1 (centres undefined)	25
O=C(Cc1ccccc1)N1CC[C@@H]2CNS(=O)(=O)[C@@H]2CC1	54.1
Cc1ccc2c(C(=O)N(C)C)cc(-c3cnn(CCO)c3)nc2c1C	31.15
O=C(NCCCN1CCOCC1)c1cc(-c2ccccc2)[nH]n1	-14.3
c1csc(CN2CCCC3(COCCN(Cc4c[nH]nn4)C3)C2)c1 (centres undefined)	31.7
Cc1nc(N2CCN(C(=O)NCc3cscn3)CC2)sc1C	43.9
O=C(c1ccc(S(=O)(=O)NCc2ccon2)cc1)N1CCCCCC1	-6.21
CCc1ncc2c(n1)CN(CC(=O)Nc1cc(C)no1)CC2	-25.8
CCOCC1CN(Cc2ccncc2)Cc2nn(C)cc21 (centres undefined)	29.9
CNC(=O)NC(=O)C(C)N(C)CCCc1cc(-c2ccccc2)no1 (centres undefined)	-14.18
O=S(=O)(c1ccc(Cl)cc1)N1CCc2nc(C3CCNCC3)ncc2C1	9.93
COc1ccccc1CN1CC(OC)CN(C(=O)CC(C)C)CC1=O (centres undefined)	4.82
CCN1CC(C(=O)N2CCN(c3nsc4ccccc34)CC2)CCC1=O (centres undefined)	33.9
CS(=O)(=O)N1CCCC(Cc2ccnc3ccncc23)CC1 (centres undefined)	19.6
O=C1COC2(CCN(Cc3ccco3)CC2)CN1CCn1cccn1	4.02
